{"source": "the supplement of paper PMC11732987", "about": "“Enantioselective OTUD7B fragment discovery through chemoproteomics screening and high-throughput optimisation” (Communications Chemistry, 2025)", "note": "Unmarked numbers belong to inactive results."}
{"target": "OTUB1 (UniProt Q96FW1)", "sequence (Q96FW1 whole entry, the tested form may be a part)": "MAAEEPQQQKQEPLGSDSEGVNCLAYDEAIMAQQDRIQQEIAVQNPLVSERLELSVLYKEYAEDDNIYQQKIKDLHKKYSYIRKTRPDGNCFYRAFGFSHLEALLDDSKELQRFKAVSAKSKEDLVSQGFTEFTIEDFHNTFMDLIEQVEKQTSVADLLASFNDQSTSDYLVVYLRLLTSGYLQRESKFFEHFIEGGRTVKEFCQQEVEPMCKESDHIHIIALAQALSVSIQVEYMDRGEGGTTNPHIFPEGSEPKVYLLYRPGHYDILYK", "test": "log2 ratio of Biotin-Ahx-Ub-VS probe labelling (fragment/DMSO); higher = less target engagement (more negative = stronger competition), active = hit call of the paper (q ≤ 0.05, log2 ratio ≤ -1)", "settings": "compound concentration: 200 uM; treatment time: 3 h", "method_in_brief": "(§1)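 Global-median-normalised Spectronaut label-free quantities were compared by unpaired t-test, and values are average log2 ratios of fragment over vehicle. Only proteins with ≥2 unique peptides were used. HEK293T lysate (495 µg per sample) was treated in triplicate with fragment at 200 µM or vehicle for 3 h and then with Biotin-Ahx-Ub-VS at 0.5 µM final for 1 h. Labelled DUBs were then NeutrAvidin-enriched, digested with LysC and trypsin, and run by diaPASEF LC-MS/MS.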"}
{"smiles": "Cc1cccc(N(CCC#N)C(=O)CCl)c1C", "log2 ratio of Biotin-Ahx-Ub-VS probe labelling": 0.00102}
{"smiles": "O=C(CCl)NCC(=O)N1CCCC1", "log2 ratio of Biotin-Ahx-Ub-VS probe labelling": -0.202}
{"smiles": "Cl.O=C(CCl)NC1(c2ncccn2)CCC1", "log2 ratio of Biotin-Ahx-Ub-VS probe labelling": -0.293}
{"smiles": "Cc1ccccc1OCC(=O)N1CCN(C(=O)CCl)CC1", "log2 ratio of Biotin-Ahx-Ub-VS probe labelling": -0.249}
{"smiles": "O=C(CCl)N1CCOC2(CCC2)CC1", "log2 ratio of Biotin-Ahx-Ub-VS probe labelling": -0.14}
{"smiles": "O=C(CCl)N1CCOC(CCc2ccccc2)C1", "note": "(centres undefined)", "log2 ratio of Biotin-Ahx-Ub-VS probe labelling": -0.408}
{"smiles": "CCC(NC(=O)CCl)c1ccc(Cl)cc1", "note": "(centres undefined)", "log2 ratio of Biotin-Ahx-Ub-VS probe labelling": -0.267}
{"smiles": "COc1cc(Cl)c(C)cc1NC(=O)CCl", "log2 ratio of Biotin-Ahx-Ub-VS probe labelling": -0.0736}
{"smiles": "O=C(CCl)NCc1cccc(F)c1", "log2 ratio of Biotin-Ahx-Ub-VS probe labelling": -0.181}
{"smiles": "O=C(CCl)NCc1cccc(N2CCCC2=O)c1", "log2 ratio of Biotin-Ahx-Ub-VS probe labelling": 0.122}
{"smiles": "Cl.O=C(CCl)NCc1cc2c(nc1O)CCCC2", "log2 ratio of Biotin-Ahx-Ub-VS probe labelling": -0.044}
{"smiles": "COc1ccc(CN(C)C(=O)CCl)cc1", "log2 ratio of Biotin-Ahx-Ub-VS probe labelling": -0.0239}
{"smiles": "CC1CCc2onc(CNC(=O)CCl)c2C1", "note": "(centres undefined)", "log2 ratio of Biotin-Ahx-Ub-VS probe labelling": 0.048}
{"smiles": "N#Cc1ccccc1N1CCN(C(=O)CCl)CC1", "log2 ratio of Biotin-Ahx-Ub-VS probe labelling": -0.449}
{"smiles": "Cl.O=C(CCl)N1CCc2ncncc2C1", "log2 ratio of Biotin-Ahx-Ub-VS probe labelling": -0.263}
{"smiles": "Cc1cc(Cl)ccc1NC(=O)CCl", "log2 ratio of Biotin-Ahx-Ub-VS probe labelling": -0.116}
{"smiles": "Cc1ccc(CC(NC(=O)CCl)c2ccccn2)cc1.Cl", "note": "(centres undefined)", "log2 ratio of Biotin-Ahx-Ub-VS probe labelling": -0.0206}
{"smiles": "O=C(CCl)N1CCC(C(=O)N2CCCC2)CC1", "log2 ratio of Biotin-Ahx-Ub-VS probe labelling": -0.0283}
{"smiles": "CCc1c[nH]c(CNC(=O)CCl)n1.Cl", "log2 ratio of Biotin-Ahx-Ub-VS probe labelling": -0.461}
{"smiles": "O=C(CCl)NC(Cn1ccccc1=O)c1ccccc1", "note": "(centres undefined)", "log2 ratio of Biotin-Ahx-Ub-VS probe labelling": -0.3}
{"smiles": "Cc1nnc(C(NC(=O)CCl)c2ccccc2)n1C", "note": "(centres undefined)", "log2 ratio of Biotin-Ahx-Ub-VS probe labelling": -0.00852}
{"smiles": "Cc1cccc2nc(CCNC(=O)CCl)cn12.Cl", "log2 ratio of Biotin-Ahx-Ub-VS probe labelling": -0.236}
{"smiles": "Cc1cccnc1NC(=O)C1CCN(C(=O)CCl)CC1.Cl", "log2 ratio of Biotin-Ahx-Ub-VS probe labelling": -0.251}
{"smiles": "COc1cccc(CN(C)C(=O)CCl)c1", "log2 ratio of Biotin-Ahx-Ub-VS probe labelling": 0.00861}
{"smiles": "Cl.O=C(CCl)NCCN1CCc2ccccc21", "log2 ratio of Biotin-Ahx-Ub-VS probe labelling": 0.169}
{"smiles": "O=C(CCl)N1CCC(c2nc3ccccc3o2)CC1", "log2 ratio of Biotin-Ahx-Ub-VS probe labelling": 0.109}
{"smiles": "O=C(CCl)NC1CCC(C(F)(F)F)CC1", "note": "(centres undefined)", "log2 ratio of Biotin-Ahx-Ub-VS probe labelling": 0.207}
{"smiles": "Cc1nc(CNC(=O)CCl)c2ccccn12.Cl", "log2 ratio of Biotin-Ahx-Ub-VS probe labelling": -0.107}
{"smiles": "O=C(CCl)NC1CCS(=O)(=O)c2ccccc21", "note": "(centres undefined)", "log2 ratio of Biotin-Ahx-Ub-VS probe labelling": 0.0659}
{"smiles": "O=C(CCl)N1CCC(=C(F)CO)C1", "log2 ratio of Biotin-Ahx-Ub-VS probe labelling": -0.0358}
{"smiles": "O=C(CCl)Nc1cccc2ncccc12", "log2 ratio of Biotin-Ahx-Ub-VS probe labelling": 0.156}
{"smiles": "O=C(CCl)Nc1cccc(C(=O)N2CCSCC2)c1", "log2 ratio of Biotin-Ahx-Ub-VS probe labelling": -0.523}
{"target": "T1, OTUD4 (UniProt Q01804)", "T1 sequence (whole entry)": "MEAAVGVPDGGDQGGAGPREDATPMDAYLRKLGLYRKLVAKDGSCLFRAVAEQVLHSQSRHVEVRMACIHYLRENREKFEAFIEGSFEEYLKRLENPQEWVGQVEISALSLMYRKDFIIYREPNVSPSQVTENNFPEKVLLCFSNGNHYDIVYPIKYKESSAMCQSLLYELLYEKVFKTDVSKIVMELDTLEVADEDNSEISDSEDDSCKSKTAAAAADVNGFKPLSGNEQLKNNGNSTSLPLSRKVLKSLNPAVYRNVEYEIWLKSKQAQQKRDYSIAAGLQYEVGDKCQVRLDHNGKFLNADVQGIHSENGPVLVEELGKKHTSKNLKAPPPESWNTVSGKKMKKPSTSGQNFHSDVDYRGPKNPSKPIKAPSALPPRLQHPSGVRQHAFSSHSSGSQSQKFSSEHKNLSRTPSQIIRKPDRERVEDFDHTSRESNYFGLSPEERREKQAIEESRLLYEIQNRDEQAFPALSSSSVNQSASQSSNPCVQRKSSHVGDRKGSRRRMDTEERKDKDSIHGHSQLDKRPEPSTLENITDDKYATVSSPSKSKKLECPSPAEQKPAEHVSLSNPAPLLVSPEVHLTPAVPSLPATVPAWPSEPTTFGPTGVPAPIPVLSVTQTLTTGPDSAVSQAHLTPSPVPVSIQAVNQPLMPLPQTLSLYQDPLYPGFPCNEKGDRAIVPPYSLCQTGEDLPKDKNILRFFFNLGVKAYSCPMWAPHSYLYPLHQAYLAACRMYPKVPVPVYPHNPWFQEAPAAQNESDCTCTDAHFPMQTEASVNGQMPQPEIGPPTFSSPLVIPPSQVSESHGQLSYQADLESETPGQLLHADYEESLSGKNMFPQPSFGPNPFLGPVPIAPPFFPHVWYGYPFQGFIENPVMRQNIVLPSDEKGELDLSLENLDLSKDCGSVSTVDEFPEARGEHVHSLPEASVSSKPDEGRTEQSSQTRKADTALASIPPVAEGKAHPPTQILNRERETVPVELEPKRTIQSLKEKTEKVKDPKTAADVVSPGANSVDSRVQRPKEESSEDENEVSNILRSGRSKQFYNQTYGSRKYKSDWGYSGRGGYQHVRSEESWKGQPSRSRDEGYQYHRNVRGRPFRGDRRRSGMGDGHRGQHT", "test": "log2 ratio of Biotin-Ahx-Ub-VS probe labelling (fragment/DMSO); higher = less target engagement (more negative = stronger competition), active = hit call of the paper (q ≤ 0.05, log2 ratio ≤ -1)", "settings": "compound concentration: 200 uM; treatment time: 3 h", "method_in_brief": "as §1"}
{"smiles": "Cc1cccc(N(CCC#N)C(=O)CCl)c1C", "log2 ratio of Biotin-Ahx-Ub-VS probe labelling": "-1.76 (active)"}
{"smiles": "O=C(CCl)NCC(=O)N1CCCC1", "log2 ratio of Biotin-Ahx-Ub-VS probe labelling": -0.278}
{"smiles": "Cl.O=C(CCl)NC1(c2ncccn2)CCC1", "log2 ratio of Biotin-Ahx-Ub-VS probe labelling": -0.17}
{"smiles": "Cc1ccccc1OCC(=O)N1CCN(C(=O)CCl)CC1", "log2 ratio of Biotin-Ahx-Ub-VS probe labelling": 0.0744}
{"smiles": "O=C(CCl)N1CCOC2(CCC2)CC1", "log2 ratio of Biotin-Ahx-Ub-VS probe labelling": -0.374}
{"smiles": "O=C(CCl)N1CCOC(CCc2ccccc2)C1", "note": "(centres undefined)", "log2 ratio of Biotin-Ahx-Ub-VS probe labelling": -0.558}
{"smiles": "CCC(NC(=O)CCl)c1ccc(Cl)cc1", "note": "(centres undefined)", "log2 ratio of Biotin-Ahx-Ub-VS probe labelling": -0.628}
{"smiles": "COc1cc(Cl)c(C)cc1NC(=O)CCl", "log2 ratio of Biotin-Ahx-Ub-VS probe labelling": -0.51}
{"smiles": "O=C(CCl)NCc1cccc(F)c1", "log2 ratio of Biotin-Ahx-Ub-VS probe labelling": -0.316}
{"smiles": "O=C(CCl)NCc1cccc(N2CCCC2=O)c1", "log2 ratio of Biotin-Ahx-Ub-VS probe labelling": -0.18}
{"smiles": "Cl.O=C(CCl)NCc1cc2c(nc1O)CCCC2", "log2 ratio of Biotin-Ahx-Ub-VS probe labelling": -0.437}
{"smiles": "COc1ccc(CN(C)C(=O)CCl)cc1", "log2 ratio of Biotin-Ahx-Ub-VS probe labelling": -0.413}
{"smiles": "CC1CCc2onc(CNC(=O)CCl)c2C1", "note": "(centres undefined)", "log2 ratio of Biotin-Ahx-Ub-VS probe labelling": -0.0637}
{"smiles": "N#Cc1ccccc1N1CCN(C(=O)CCl)CC1", "log2 ratio of Biotin-Ahx-Ub-VS probe labelling": -0.714}
{"smiles": "Cl.O=C(CCl)N1CCc2ncncc2C1", "log2 ratio of Biotin-Ahx-Ub-VS probe labelling": -0.304}
{"smiles": "Cc1cc(Cl)ccc1NC(=O)CCl", "log2 ratio of Biotin-Ahx-Ub-VS probe labelling": -0.0791}
{"smiles": "Cc1ccc(CC(NC(=O)CCl)c2ccccn2)cc1.Cl", "note": "(centres undefined)", "log2 ratio of Biotin-Ahx-Ub-VS probe labelling": 0.0988}
{"smiles": "O=C(CCl)N1CCC(C(=O)N2CCCC2)CC1", "log2 ratio of Biotin-Ahx-Ub-VS probe labelling": 0.178}
{"smiles": "CCc1c[nH]c(CNC(=O)CCl)n1.Cl", "log2 ratio of Biotin-Ahx-Ub-VS probe labelling": -0.214}
{"smiles": "O=C(CCl)NC(Cn1ccccc1=O)c1ccccc1", "note": "(centres undefined)", "log2 ratio of Biotin-Ahx-Ub-VS probe labelling": -0.122}
{"smiles": "Cc1nnc(C(NC(=O)CCl)c2ccccc2)n1C", "note": "(centres undefined)", "log2 ratio of Biotin-Ahx-Ub-VS probe labelling": 0.483}
{"smiles": "Cc1cccc2nc(CCNC(=O)CCl)cn12.Cl", "log2 ratio of Biotin-Ahx-Ub-VS probe labelling": -0.21}
{"smiles": "Cc1cccnc1NC(=O)C1CCN(C(=O)CCl)CC1.Cl", "log2 ratio of Biotin-Ahx-Ub-VS probe labelling": -0.365}
{"smiles": "COc1cccc(CN(C)C(=O)CCl)c1", "log2 ratio of Biotin-Ahx-Ub-VS probe labelling": -0.462}
{"smiles": "Cl.O=C(CCl)NCCN1CCc2ccccc21", "log2 ratio of Biotin-Ahx-Ub-VS probe labelling": -0.775}
{"smiles": "O=C(CCl)N1CCC(c2nc3ccccc3o2)CC1", "log2 ratio of Biotin-Ahx-Ub-VS probe labelling": -0.417}
{"smiles": "O=C(CCl)NC1CCC(C(F)(F)F)CC1", "note": "(centres undefined)", "log2 ratio of Biotin-Ahx-Ub-VS probe labelling": -0.576}
{"smiles": "Cc1nc(CNC(=O)CCl)c2ccccn12.Cl", "log2 ratio of Biotin-Ahx-Ub-VS probe labelling": -0.199}
{"smiles": "O=C(CCl)NC1CCS(=O)(=O)c2ccccc21", "note": "(centres undefined)", "log2 ratio of Biotin-Ahx-Ub-VS probe labelling": "-1.76 (active)"}
{"smiles": "O=C(CCl)N1CCC(=C(F)CO)C1", "log2 ratio of Biotin-Ahx-Ub-VS probe labelling": 0.198}
{"smiles": "O=C(CCl)Nc1cccc2ncccc12", "log2 ratio of Biotin-Ahx-Ub-VS probe labelling": -0.176}
{"smiles": "O=C(CCl)Nc1cccc(C(=O)N2CCSCC2)c1", "log2 ratio of Biotin-Ahx-Ub-VS probe labelling": -0.0407}
